# Source: PubChem BioAssay (Tox21)
# Inconclusive results are not listed. A call without a number means that no potency is given here. The source made the active and inactive calls. Calls come from the whole dose curve.
# Molecular target: Beta-2 adrenergic receptor (Homo sapiens) (UniProt P07550)
# Test: Adrenergic beta2 receptor (ADRB2) small molecule agonists, cell-based qHTS assay (AID 1963593)
# In short: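 CHO cells stably over-expressing ADRB2 were plated overnight at 37C, then dosed with compounds plus a stimulation mix containing 100uM IBMX and 25uM Ro-20-1724 for 0.5hr at room temperature. cAMP was measured by HTRF competition, 1hr.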
# Potency is the fitted concentration of half-maximal effect.
# Chain of Beta-2 adrenergic receptor (Homo sapiens) (P07550 whole entry, looked up): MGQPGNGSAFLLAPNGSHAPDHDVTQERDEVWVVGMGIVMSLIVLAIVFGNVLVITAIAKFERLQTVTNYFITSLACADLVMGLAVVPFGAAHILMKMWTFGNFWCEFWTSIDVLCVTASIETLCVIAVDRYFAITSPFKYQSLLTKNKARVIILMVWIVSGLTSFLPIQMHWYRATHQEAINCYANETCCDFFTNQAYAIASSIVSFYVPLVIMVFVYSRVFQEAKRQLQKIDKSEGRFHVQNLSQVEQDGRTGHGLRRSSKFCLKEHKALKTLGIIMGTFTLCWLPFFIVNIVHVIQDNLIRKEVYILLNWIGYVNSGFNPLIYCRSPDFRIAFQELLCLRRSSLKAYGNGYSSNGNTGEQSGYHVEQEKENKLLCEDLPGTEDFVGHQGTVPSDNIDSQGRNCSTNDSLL
row,SMILES,Potency
1,CCCN(CCC)c1c([N+](=O)[O-])cc(C(F)(F)F)c(N)c1[N+](=O)[O-],inactive
2,CCOc1cc(OCC)c(C(C)=O)cc1OCC,inactive
3,CCCCCCC,inactive
4,CC1=CC(O)CC(C)(C)C1 (stereo not drawn),inactive
5,C[n+]1cc2c3c(ccc2c2ccc4cc5c(cc4c21)OCO5)OCO3,9.2 µM (active)
6,Cc1occc1C(=O)Nc1ccc(C(=O)N2CCC(F)(F)/C(=C\C(=O)N3CCC(N4CCCCC4)CC3)c3ccccc32)cc1,inactive
7,Oc1cn2c(n1)Nc1ccc(Cl)c(Cl)c1C2,inactive
8,O=C(O)P(=O)(O)O,inactive
9,Nc1c(Cl)cc(Cl)cc1Cl,inactive
10,O=C(OCCCCCOC(=O)c1ccccc1)c1ccccc1,inactive
11,CC1=NS(=O)(=O)c2cc(Cl)ccc2N1,inactive
12,CC1(C)S[C@@H]2[C@H](NC(=O)Cc3ccccc3)C(=O)N2[C@H]1C(=O)O (tested in a mixture with another compound),inactive
13,CCOC(=O)COc1cc(-n2ncc(C(F)(F)F)c(C)c2=O)c(F)cc1Cl,inactive
14,C=CC(=C)CC/C=C(\C)CCC=C(C)C,inactive
15,CCN(CC)CCNc1ccc(CNC=O)c2sc3ccc(OC)cc3c(=O)c12,inactive
16,Nc1cnn([C@@H]2O[C@H](CO)[C@@H](O)[C@H]2O)c(=O)n1,inactive
17,C/C=C(/C(=C/C)c1ccc(O)cc1)c1ccc(O)cc1,inactive
18,C/C(=N\O)c1ccc(OCC(=O)N2CCCCC2)cc1,inactive
19,COc1cc(O)cc(O)c1,inactive
20,c1ccc(C[P+](c2ccccc2)(c2ccccc2)c2ccccc2)cc1,inactive
21,CCc1cccc(CC)c1,inactive
22,O=C(O)Cc1cn(-c2ccccc2)nc1-c1ccc(Cl)cc1,inactive

row,SMILES,Potency
1,O=Cc1c2ccccc2c(Cl)c2ccccc12,inactive
2,CCc1nnc(NS(=O)(=O)c2ccc(N)cc2)s1,inactive
3,CO[Si](CCCS)(OC)OC,inactive
4,Cc1cc(OI)c(C(C)C)cc1-c1cc(C(C)C)c(OI)cc1C,inactive
5,CCN(CC)CC(=O)Nc1c(C)cccc1C(=O)OC,inactive
6,C=C(C)C(=O)OCC1CCCO1 (stereo not drawn),inactive
7,CCCCCCCCCCCC(=O)NCCCN(C)C,inactive
8,Cc1nc2n(c(=O)c1CCN1CCC(C(=O)c3ccc(F)cc3)CC1)CCS2,inactive
9,CCC(C)CCCC(C)(C)O (stereo not drawn),inactive
10,CNc1c2c(nn1C)CCCC2,inactive
11,CC(=O)NO,inactive
12,CCCCOCCOC(=O)CCCCCCCCC(=O)OCCOCCCC,inactive
13,CCCCCCCC(=O)Oc1c(Br)cc(C#N)cc1Br,inactive
14,CC(C)=CCC[C@@](C)(O)[C@H]1CC=C(C)CC1,inactive
15,CCN(CC)C(=O)N1CCN(C)CC1,inactive
16,C#CC(C)N(C)C(=O)Nc1ccc(Cl)cc1 (stereo not drawn),inactive
17,CC(C)CC(C)CC(C)CC(C)COC(=O)c1ccccc1C(=O)OCC(C)CC(C)CC(C)CC(C)C (stereo not drawn),inactive
18,COc1ccc(S(=O)(=O)N2c3ccc(Cl)cc3[C@@](O)(c3ccccc3Cl)[C@H]2C(=O)N2CCC[C@@H]2C(N)=O)cc1OC,inactive
19,NC(=O)NC(=O)Cc1ccccc1,inactive
20,O=C(O)Cc1ccccc1Oc1ccc(Cl)cc1Cl,inactive
21,O=Cc1cccc(Br)c1,inactive
